Data as given in the supplement of paper PMC6555819.

Experiments:
Test in all cases: PBM binding z-score (relative to random genomic background probes); higher = stronger binding; sequences stand for … in GC…GCGATTGACAGCGTAGAATGAAGG
[1] = system: FXR:RXRa (NR concentration 270 nM, RXRa partner concentration 90 nM)
In short: (§1)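 Scanned fluorescence from custom Agilent 4×180K protein-binding microarrays was regression-normalized. Binding z-scores use random background probes as reference. Ligand-free nuclear receptor dimers were incubated on the arrays for 1 h and detected with antibodies against each partner (one per run).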

[2] = system: LXRa:RXRa (NR concentration 270 nM, RXRa partner concentration 90 nM)
In short: as §1

[3] = system: LXRa homodimer (NR concentration 270 nM)
In short: as §1

[4] = system: LXRb:RXRa (NR concentration 270 nM, RXRa partner concentration 90 nM)
In short: as §1

[5] = system: LXRb homodimer (NR concentration 270 nM)
In short: as §1

[6] = system: PPARa:RXRa (NR concentration 270 nM, RXRa partner concentration 90 nM)
In short: as §1

[7] = system: PPARg:RXRa (NR concentration 180 nM, RXRa partner concentration 90 nM)
In short: as §1

[8] = system: PPARg:RXRa 270nM:90nM, anti-RXR (NR concentration 270 nM, RXRa partner concentration 90 nM)
In short: as §1

[9] = system: PPARg:RXRa 30nM:10nM, anti-RXR (NR concentration 30 nM, RXRa partner concentration 10 nM)
In short: as §1

[10] = system: PPARg:RXRa 90nM:30nM, anti-RXR (NR concentration 90 nM, RXRa partner concentration 30 nM)
In short: as §1

[11] = system: PPARg:RXRa DBDmut IVT, anti-RXR (DBD mutation: RXRa K156A/R161A, NR concentration 270 nM, RXRa partner concentration 90 nM)
In short: as §1

[12] = system: PPARg:RXRa IVT, anti-PPARg (NR concentration 270 nM, RXRa partner concentration 90 nM)
In short: as §1

[13] = system: PPARg DBDmut:RXRa IVT, anti-PPARg (DBD mutation: PPARg1 K132A/R137A, NR concentration 270 nM, RXRa partner concentration 90 nM)
In short: as §1

[14] = system: PPARg DBDmut IVT, anti-PPARg (DBD mutation: PPARg1 K132A/R137A, NR concentration 270 nM)
In short: as §1

[15] = system: PPARg homodimer (NR concentration 180 nM)
In short: as §1

[16] = system: PXR:RXRa (NR concentration 270 nM, RXRa partner concentration 90 nM)
In short: as §1

[17] = system: PXR homodimer (NR concentration 270 nM)
In short: as §1

[18] = system: RARa:RXR (NR concentration 270 nM, RXRa partner concentration 90 nM)
In short: as §1

[19] = system: RARa homodimer (NR concentration 270 nM)
In short: as §1

[20] = system: RARb:RXRa (NR concentration 270 nM, RXRa partner concentration 90 nM)
In short: as §1

| Sequence | PBM binding z-score [1] | PBM binding z-score [2] | PBM binding z-score [3] | PBM binding z-score [4] | PBM binding z-score [5] | PBM binding z-score [6] | PBM binding z-score [7] | PBM binding z-score [8] | PBM binding z-score [9] | PBM binding z-score [10] | PBM binding z-score [11] | PBM binding z-score [12] | PBM binding z-score [13] | PBM binding z-score [14] | PBM binding z-score [15] | PBM binding z-score [16] | PBM binding z-score [17] | PBM binding z-score [18] | PBM binding z-score [19] | PBM binding z-score [20] |
| --- | --- | --- | --- | --- | --- | --- | --- | --- | --- | --- | --- | --- | --- | --- | --- | --- | --- | --- | --- | --- |
| AGAATGAGGTTACGATCAGGGAAACAGAATACAT | 1.98 | 1.94 | -0.122 | 1.75 | -0.632 | 3.9 | 2.97 | 2.65 | 1.2 | 2.18 | 3.35 | 3.6 | 1.79 | 0.837 | 0.684 | 1.19 | 0.235 | 1.92 | 0.462 | 2.16 |
| ACTTATGGGTCAACGAGGTTATAGCACGCGTATA | 5.3 | 4.47 | 0.915 | 3.85 | 0.967 | 5.33 | 6.12 | 5.78 | 2.91 | 5.01 | 6.33 | 5.8 | 1.52 | 2.09 | 2.41 | 4.34 | 1.69 | 4.3 | 1.76 | 3.89 |
| ACAGAGAGGTGATGAAGGTAACTCAGGCTATCAT | 0.1 | -0.0398 | -0.296 | 0.23 | 0.0774 | 0.952 | 0.708 | 0.305 | 0.188 | 0.328 | 1.04 | 1.11 | 0.359 | -0.0267 | 0.505 | 0.0565 | 0.268 | 0.393 | 0.478 | 0.825 |
| GCTTACGGGTCATAGGTTATAGCATGAATAGAAT | 5.98 | 4.32 | 0.326 | 4.2 | 0.262 | 5.87 | 9.25 | 7.94 | 6.8 | 8.53 | 3.9 | 5.19 | 2.06 | 1.56 | 2.24 | 3.94 | 0.0944 | 5.79 | 0.0988 | 3.51 |
| ACAGACAGATGATGAAGGTAACTCAGGCTATCAT | 0.128 | -0.0336 | 0.0406 | 0.0281 | 0.222 | -0.128 | 0.719 | -0.0905 | 0.15 | -0.00308 | -0.169 | -0.00444 | 1.17 | 0.707 | 0.677 | -0.0799 | 0.468 | 0.101 | 0.591 | 0.13 |
| ACAGACAGGAGATGAAGGTAACTCAGGCTATCAT | 0.323 | 0.193 | 0.173 | 0.229 | 0.489 | 0.00739 | 0.816 | 0.278 | 0.594 | 0.135 | -0.00945 | -0.0699 | 1.32 | 0.405 | 0.572 | 0.128 | 0.841 | 0.204 | 0.797 | 0.539 |
| CCTTACGGGTCACTACAGGTTATAGCATCGGAGT | 4.92 | 8 | 2.22 | 6.14 | 0.211 | 4.69 | 3.41 | 3.84 | 1.46 | 2.62 | 2.72 | 3.21 | 0.858 | 0.751 | 1.99 | 4.52 | 0.327 | 4.47 | 1.02 | 3.91 |
| ATATGTAGGTTAGCTGGGGTCATTGAGACTAGGC | 4.97 | 5.62 | 2.48 | 4.62 | 1.35 | 5.24 | 5.52 | 5.03 | 2.46 | 4.26 | 6.54 | 6.07 | 2.23 | 1.29 | 2.75 | 6.11 | 3.42 | 5.49 | 0.751 | 2.9 |
| CCGAGTAGGTTATTGGGCATTCAGGCAACGGTGA | 0.0641 | 0.327 | 0.00288 | -0.0396 | -0.644 | 0.768 | 1.19 | 2.31 | 0.262 | 1.6 | 3.85 | 2.72 | -1.32 | -0.589 | 0.636 | -0.415 | -0.545 | -0.107 | -0.0218 | 0.472 |
| TCATATAGGTAAACAGGTGAATGTCCGTAAGTTA | 0.832 | 1.18 | 1.02 | 0.963 | 0.0472 | 2.02 | 2.31 | 3.18 | 3.86 | 3.58 | 4.88 | 4.45 | 1.34 | 1.04 | 1.16 | 0.702 | 0.0773 | 1.09 | 0.858 | 0.708 |
| CAAACTAGGTCAAGGTCAAGGTCGGTTTGTGCCA | 6.47 | 5.41 | 3.72 | 4.28 | 0.954 | 6 | 9.57 | 7.87 | 6.34 | 8.36 | 8.6 | 8.73 | 2.59 | 1.56 | 5.52 | 5.33 | 2.34 | 5.61 | 2.92 | 5.2 |
| GCTAGCCGGCCATTTGGGTCACTCAATGACGGGC | 0.14 | -0.0989 | -0.475 | -0.0153 | -0.65 | 1.12 | 0.338 | 0.0131 | -0.633 | -0.159 | 0.149 | 1.18 | -0.74 | -1.42 | -0.135 | 0.15 | -0.217 | 0.452 | -1.3 | 1.19 |
| TCCATTAGTTGATTAGGGCAACCGAAACAGCGGA | 0.464 | 0.43 | 0.384 | 0.197 | 0.366 | 0.857 | 0.199 | 2.15 | 3.94 | 2.76 | 2.08 | 1.28 | 0.323 | 0.941 | 0.749 | 0.562 | 0.0879 | 0.689 | 0.398 | 1 |
| AGAACGAGGGCGATGAGTTGATAGCACGGGTGGC | -0.358 | -0.46 | -0.764 | -0.815 | -0.754 | -0.167 | 0.665 | -0.212 | -0.297 | -0.297 | 0.888 | 0.217 | -0.427 | -0.338 | -0.143 | 0.367 | 1.89 | -0.627 | -0.34 | 0.39 |
| AGTCAAAGTTCATCTAGGTACCGTAAGATATGCT | 6.55 | 6.25 | 5.57 | 3.95 | 1.62 | 4.76 | 6.25 | 6.29 | 3.36 | 5.38 | 0.148 | 2.85 | 2.26 | 1.1 | 3.06 | 5.28 | 5.43 | 3.85 | 1.42 | 4.81 |
